An excerpt weighted towards active compounds, which were near 19% of everything screened.
IL-1B inflam inh: qHTS for Inhibitors of Inflammasome Signaling: IL-1-beta AlphaLISA Primary Screen; THP-1 LPS/ATP IL-1B secretion, AlphaLISA, 16 h; hits give low values; activity change, % at 57.5 µM; 360,000 compounds, 4.7% hits; AID 743279, 2014; in the data active = activity change below about -50%; inconclusive = mostly about -30% to -49%
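THP-1 cells pretreated 1 hr with compounds (up to 57.5 uM final), then stimulated with LPS (250 ng/mL final) plus ATP (1.25 mM final); secreted IL-1B measured by AlphaLISA after 16 hr, decreased signal indicating inhibition.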
DT40 TDP1 no CPT: qHTS for Inhibitors of human tyrosyl-DNA phosphodiesterase 1 (TDP1): qHTS in cells in absence of CPT; DT40 Tdp1-/- hTDP1 cells, no CPT, ATP luminescence, 48 h; Potency, µM (top dose mostly 46.2 µM), without a hit: top-dose activity change, negative = growth inhibition, hits mostly inhibitors; 420,000 compounds, 15% hits; note: potency is the fitted concentration of half-maximal effect; nearly all actives have a fitted effect of over 55% in size
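Chicken DT40 Tdp1-/- cells stably complemented with human TDP1 were seeded at 400 cells/well with DMSO in place of 20 nM camptothecin. After compound pinning, cells grew at least 48 hr at 37 °C; viability read by CellTiter-Glo luminescence.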
TDP1 cell CPT: qHTS for Inhibitors of human tyrosyl-DNA phosphodiesterase 1 (TDP1): qHTS in cells in presence of CPT | chicken DT40 Tdp1-/-;hTDP1 cells + 20 nM CPT, ATP luminescence, 48 h | Potency, µM (series often up to 46.2 µM), for inactives: at the highest dose activity change, negative = growth inhibition, actives largely listed as inhibitors | 420,000 compounds, 12% hits | AID 686979, 2013; note: potency is the fitted concentration of half-maximal effect; nearly all actives have a fitted effect of over 55% in size
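Chicken DT40 Tdp1-/- cells stably complemented with human TDP1 were seeded at 400 cells/well in medium containing 20 nM camptothecin, exposed to pin-transferred compounds, and grown at 37 °C for at least 48 hr. Viability was read as ATP luminescence.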
ELG1 repair inh: qHTS screen for small molecules that inhibit ELG1-dependent DNA repair in human embryonic kidney (HEK293T) cells expressing luciferase-tagged ELG1 | Potency, µM (doses to about 46.1 µM), for the others: at the highest dose activity change, negative = inhibition, usual class: inhibitors | HEK293T ELG1-luciferase reporter, luminescence, 16 h; DNA damage induced by 5-fluorouridine | AID 504467, 2011 | 330,000 compounds, 2.3% hits; note: potency is the fitted concentration of half-maximal effect; nearly all actives have a fitted effect of over 55% in size
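DMSO vehicle served as the neutral condition. Each well held 2,000 cells given 5-fluorouridine plus compound; after 16 hr at 37 °C/5% CO2, ONE-Glo was added and luciferase measured 30 min later.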
HT1080 IDH1KD tx: qHTS for induction of synthetic lethality in tumor cells producing 2HG: qHTS for the HT-1080-IDH1KD cell line; HT-1080 IDH1 knockdown viability, ATP luminescence, 48 h; Potency, µM (highest dose often 46.1 µM), for inactives: at the top dose activity, negative = toxicity, usual class: cytotoxic; 360,000 compounds, 2% hits;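 note: potency is the fitted concentration of half-maximal effect; 0% = DMSO wells and -100% = cell-free medium wells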
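CellTiter-Glo luminescence after 48 h compound exposure at 37 degrees C of IDH1-knockdown HT-1080 cells in 5% FBS RPMI. %Activity scaled between DMSO wells and cell-free media wells, with curves fitted and assigned curve classes.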
HT1080NT lethal: qHTS for induction of synthetic lethality in tumor cells producing 2HG: qHTS for the HT-1080-NT fibrosarcoma cell line. HT-1080-NT fibrosarcoma viability, CellTiter-Glo ATP luminescence, 48 h. Potency, µM (titrated, usually from 46.1 µM), inactives show at the highest dose activity, negative = less viability, hits mostly cytotoxic. 360,000 compounds, 1.6% hits. AID 686970, 2013;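 note: NT is the 2HG producing partner of a matched IDH1 knockdown line; potency is the fitted concentration of half-maximal effect; 0% = DMSO-treated cells and -100% = media-only wells without cells; nearly all actives have a fitted effect of over 55% in size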
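Toxicity toward the 2HG-producing NT line was scored as %Activity, normalised to DMSO and no-cell wells, from CellTiter-Glo luminescence after 48 hours' treatment.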
Active calls of the source: *; ? = inconclusive; . = not tested or not shown. Unless noted, calls come from the whole dose curve; as a rule, active = well fitted curve in the direction sought with a large enough effect; inconclusive = small, poorly fitted or top-dose-only effect, or another doubt; inactive = no such curve, though single readings can be large; an effect the other way counts as inactive or inconclusive. Unless noted, % is set by controls: 0 for no effect and ±100 for the full control effect.

SMILES	IL-1B inflam inh	DT40 TDP1 no CPT	TDP1 cell CPT	ELG1 repair inh	HT1080 IDH1KD tx	HT1080NT lethal
COCCOC(=O)Cn1nnc2sc(-c3ccccc3)cc2c1=O	.	-14%	-24%	.	.	.
CCCCNC(=O)c1nc(-c2cc3ccccc3[nH]2)oc1-c1cccc(C(F)(F)F)c1	-3	?	15µM*	.	1%	-1%
Cc1ccc(Cl)cc1NC(=O)C1CCCN1S(=O)(=O)c1ccc(-c2ccc(=O)[nH]n2)s1 (stereo not given)	-77*	15µM*	-25%	-26%	?	-22%
COc1ccc2oc(C(=O)Nc3ccc(S(=O)(=O)N(C)C4CCN(C)CC4)cc3)c(C)c2c1	?	18µM*	?	11%	18µM*	23µM*
CCOC(=O)C1CCN(C(=O)c2ccccc2)C(CC)C1=O (stereo not given)	-4	?	-14%	.	-2%	0%
C=C(C)c1cccc(C(C)(C)NC(=O)N2CCCC(C(N)=O)C2)c1 (stereo not given)	-9	-40%	-1%	9%	-5%	-4%
CC1(Cc2ccc(Cl)cc2)C(=O)Nc2c(Cl)cccc21 (stereo not given)	38	?	-20%	.	10%	?
COc1ccc(C2C(C(=O)NCc3ccco3)c3ccccc3C(=O)N2C)cc1 (stereo not given)	3	-2%	5%	13%	3%	10%
CC(=O)Nc1ccc(/C=C(\C#N)C(=O)NC2CCCCC2C)cc1 (stereo not given)	?	?	-1%	-1%	-12%	-4%
Cc1ccc2nc(-c3ccc(NS(=O)(=O)c4ccc(F)cc4)cc3)sc2c1	-103*	?	?	?	?	?
CCC(C)NC(=O)CN1C(=O)c2cccnc2Oc2ccc(C)cc21 (stereo not given)	.	-7%	-11%	.	.	.
O=C(/C=C/c1ccccc1)c1ccc2c(c1)OCCCCO2	-78*	?	-29%	?	12%	5%
CC(C)N1CCCC(C)(C(=O)Nc2nc3ccccc3n2C)C1 (stereo not given)	14	-4%	-3%	.	2%	15%
Cc1ccc(-c2n[nH]c(=S)c3ccccc23)cc1	27	?	?	-8%	-1%	8%
COCCCNC(=S)N1CCN(c2ccc([N+](=O)[O-])cc2)CC1	0	8.2µM*	16µM*	?	0%	10%
COc1ccc(C)cc1NC(=O)CN1CCCN(S(=O)(=O)c2ccc(Br)cc2)CC1	-30	9.2µM*	?	0%	0%	-20%
CCc1nnc2c(NCc3ccccc3)nc3ccccc3n12	.	-18%	5%	.	.	.
CCOC(=O)c1c(CN(C)C)n(C)c2c(O)c(N=NC(N)=O)c3ccc(Br)cc3c12	49	15µM*	?	-14%	?	-29%
COc1ncc2nc(-c3ccccc3)c(=O)n(-c3ccccc3)c2n1	.	33%	-4%	.	.	.
O=C(O)c1ccccc1C(=O)NC1Cc2ccccc2C1	-5	-7%	-8%	2%	18%	21%
Cc1ccc(C(=O)N/C(=C/c2ccccc2F)C(=O)NCCCn2ccnc2)cc1	-24	17%	?	13%	4%	5%
O=S(=O)(Nc1nccs1)c1cnc(Cl)c(Br)c1	14	?	?	-2%	7%	4%
CCOc1ccccc1NC(=O)COC(=O)/C=C/c1cccs1	-17	18µM*	-18%	?	-1%	1%
O=C(CN1CCN(c2ccc(O)cc2)CC1)N(C1CC1)C1CCS(=O)(=O)C1 (stereo not given)	0	-29%	-11%	6%	3%	22%
Cc1nc(Cl)sc1C(=O)Nc1cccc(Cl)c1C	-96*	?	?	-9%	0%	1%
SMILES	IL-1B inflam inh	DT40 TDP1 no CPT	TDP1 cell CPT	ELG1 repair inh	HT1080 IDH1KD tx	HT1080NT lethal
COc1ccc(NC(=O)c2cncc(Br)c2)c(S(=O)(=O)N2CCOCC2)c1	-16	?	?	11µM*	-2%	-6%
COc1cc(/C=C/C(=O)OCC(=O)Nc2ccc(Cl)cn2)ccc1O	0	-22%	-29%	?	-9%	2%
COc1ccc(CCNC(=O)c2cc(-c3ccc(Cl)cc3)on2)cc1OC	.	0%	-2%	.	.	.
Cc1cccc(N(C(=O)c2snc(C(N)=O)c2N)C(C(=O)NC2CCCC2)c2ccc(C)o2)c1 (stereo not given)	-18	15µM*	18µM*	5%	-27%	?
COC(=O)[C@H](C)N(Cc1ccc(Cl)c(Cl)c1)S(=O)(=O)CCN1CCCC1	-26	?	?	-21%	-22%	-21%
COc1ccc(C2CC(=O)C3=C(C2)NC(C)=C(C#N)C3c2ccc(N(C)C)cc2)cc1 (stereo not given)	-66*	-22%	8%	0%	-11%	-1%
COc1ccc(CCNC(=O)c2cc(CC(C)C)on2)cc1OC	11	16µM*	?	?	-1%	6%
Cc1ccc(-c2nnc(N3CCOCC3)c3ccccc23)cc1S(N)(=O)=O	75	-2%	-13%	.	-6%	-9%
c1ccc(-n2nnnc2Sc2ncnc3sc4c(c23)CCCC4)cc1	-25	3.3µM*	4.1µM*	?	-1%	7%
O=C(c1ccc(-c2ccccc2)c(F)c1)C1CCCN(CCCn2cccn2)C1 (stereo not given)	?	?	16µM*	-7%	-11%	-7%
Fc1cc(F)cc(NC(=S)Nc2ccccc2N2CCOCC2)c1	-9	26µM*	-15%	-10%	-5%	5%
COc1ccc(NC(=O)CCNS(=O)(=O)c2cccc3nonc23)cc1	-1	3%	15%	-2%	11%	0%
COc1ccc2ccccc2c1C1NC(=O)c2ccccc2N1 (stereo not given)	12	3.7µM*	2.6µM*	.	?	5.2µM*
O=C(NC(=S)N(CCCCO)C1CCCCC1)c1sc2ccccc2c1Cl	46	16µM*	16µM*	-2%	?	?
